From PubChem BioAssay (Tox21)
Results filed as inconclusive are left out. The source made the active and inactive calls. Unless noted, the call rests on the fitted dose curve; in most records, active means well fitted curve in the direction sought with a large enough effect in the repeat runs; inconclusive means weak or mixed curves; inactive means no such curve, though single readings can be large; an effect the other way counts as inactive or inconclusive.

Columns and labels:
[1] = A CellTox Green Cytotoxicity Assay to monitor cytotoxicity in HEK293 cells - 32 hour (AID 1224881); further: nearly all actives have a fitted effect of over 40% in size
How it was run: (§1)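 Dead-cell fluorescence measured kinetically: asymmetric cyanine dye, HEK293, 600 cells/well, 5 h settle, 23 nL cpd/DMSO, 37 C, reads 0–40 h every 8 h.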

[2] = A CellTox Green Cytotoxicity Assay to monitor cytotoxicity in HepG2 cells - 0 hour (AID 1224882); further: nearly all actives have a fitted effect of over 35% in size
How it was run: (§2)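 First, HepG2 cells (600/well) mixed with reagent were plated; second, after 5 h at 37 C they received compounds via pintool; third, fluorescence was measured at 0 h through 40 h at 8 h intervals.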

[3] = A CellTox Green Cytotoxicity Assay to monitor cytotoxicity in HepG2 cells - 32 hour (AID 1224883); further: nearly all actives have a fitted effect of over 50% in size
How it was run: as §2

[4] = A CellTox Green Cytotoxicity Assay to monitor cytotoxicity in HEK293 cells - 8 hour (AID 1224884); further: nearly all actives have a fitted effect of over 35% in size
How it was run: as §1

[5] = qHTS RealTime-Glo MT Cell Viability Assay in HepG2 cells - 16 hour (AID 1224885); further: nearly all actives have a fitted effect of over 50% in size
How it was run: (§3)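 Luminescence read-out: viable HepG2 cells reduce a prosubstrate to a NanoLuc substrate, giving a signal proportional to live cell number. Reads taken at 0, 8, 16, 24, 32 and 40 h of compound exposure at 37 C.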

[6] = qHTS RealTime-Glo MT Cell Viability Assay in HEK293 cells - 24 hour (AID 1224886); further: top concentration of the series differs between compounds; nearly all actives have a fitted effect of over 50% in size
How it was run: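 Nonlytic real-time viability readout: viable cells convert prosubstrate to NanoLuc substrate, giving luminescence proportional to live cell number. HEK293, 600 cells/well, compound added after 5 h, continuous culture at 37 C.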

[7] = qHTS RealTime-Glo MT Cell Viability Assay in HepG2 cells - 0 hour (AID 1224889); further: nearly all actives have a fitted effect of over 50% in size
How it was run: as §3

[8] = A CellTox Green Cytotoxicity Assay to monitor cytotoxicity in HepG2 cells - 8 hour (AID 1224890); further: nearly all actives have a fitted effect of over 45% in size
How it was run: as §2

[9] = qHTS assay to identify small molecule antagonists of the androgen receptor (AR) signaling pathway using the MDA cell line in the presence of 0.5 nM R1881 - cell viability counter screen (AID 1259242); further: nearly all actives have a fitted effect of over 45% in size
How it was run: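 qHTS format. MDA-kb2 (MMTV-luc, AR/GR responsive) + cpd + 0.5 nM R1881 final, 16 hr 37C/0% CO2 → CellTiter-Fluor 30 min → fluorescence intensity.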

[10] = biological target: Androgen receptor (Homo sapiens) (UniProt P10275); assay: qHTS assay to identify small molecule antagonists of the androgen receptor (AR) signaling pathway using the MDA cell line in the presence of 0.5 nM R1881 (AID 1259243); further: nearly all actives have a fitted effect of over 50% in size
Chain of Androgen receptor (Homo sapiens) (P10275 whole entry, looked up): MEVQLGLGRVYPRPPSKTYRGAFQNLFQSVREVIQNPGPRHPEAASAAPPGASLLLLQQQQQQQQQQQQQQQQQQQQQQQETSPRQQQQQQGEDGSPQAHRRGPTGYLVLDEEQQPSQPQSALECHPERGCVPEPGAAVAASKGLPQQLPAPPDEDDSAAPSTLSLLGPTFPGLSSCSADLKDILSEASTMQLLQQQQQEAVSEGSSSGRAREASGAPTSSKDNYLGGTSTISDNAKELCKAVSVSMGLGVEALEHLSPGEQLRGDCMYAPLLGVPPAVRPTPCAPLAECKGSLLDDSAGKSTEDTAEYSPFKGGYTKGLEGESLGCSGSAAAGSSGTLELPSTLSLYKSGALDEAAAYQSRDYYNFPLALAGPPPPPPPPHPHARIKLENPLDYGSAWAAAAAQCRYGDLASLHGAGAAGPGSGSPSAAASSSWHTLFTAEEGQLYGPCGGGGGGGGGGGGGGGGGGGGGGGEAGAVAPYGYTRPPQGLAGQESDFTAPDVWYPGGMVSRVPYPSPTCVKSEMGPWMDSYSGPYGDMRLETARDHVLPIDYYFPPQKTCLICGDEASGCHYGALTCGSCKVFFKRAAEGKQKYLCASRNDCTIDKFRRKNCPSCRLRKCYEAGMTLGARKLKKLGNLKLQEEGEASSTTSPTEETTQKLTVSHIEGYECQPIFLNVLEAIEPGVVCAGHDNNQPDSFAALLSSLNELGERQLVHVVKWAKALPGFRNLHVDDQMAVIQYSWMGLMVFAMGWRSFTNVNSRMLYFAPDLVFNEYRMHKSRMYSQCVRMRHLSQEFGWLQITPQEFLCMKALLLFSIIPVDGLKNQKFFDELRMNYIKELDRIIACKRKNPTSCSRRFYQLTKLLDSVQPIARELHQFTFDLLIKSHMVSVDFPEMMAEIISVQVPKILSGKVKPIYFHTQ
How it was run: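 Antagonist mode quantitative HTS in MDA-kb2 MMTV-luciferase cells, agonist R1881 at 0.5 nM final, 16 hr exposure at 37C and 0% CO2, luminescent detection.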

[11] = biological target: Estrogen receptor (Homo sapiens) (UniProt P03372); assay: qHTS assay to identify small molecule antagonists of the estrogen receptor alpha (ER-alpha) signaling pathway using the BG1 cell line in the presence of 0.1 nM 17-beta-estradiol (AID 1259244); further: nearly all actives have a fitted effect of over 50% in size
Chain of Estrogen receptor (Homo sapiens) (P03372 whole entry, looked up): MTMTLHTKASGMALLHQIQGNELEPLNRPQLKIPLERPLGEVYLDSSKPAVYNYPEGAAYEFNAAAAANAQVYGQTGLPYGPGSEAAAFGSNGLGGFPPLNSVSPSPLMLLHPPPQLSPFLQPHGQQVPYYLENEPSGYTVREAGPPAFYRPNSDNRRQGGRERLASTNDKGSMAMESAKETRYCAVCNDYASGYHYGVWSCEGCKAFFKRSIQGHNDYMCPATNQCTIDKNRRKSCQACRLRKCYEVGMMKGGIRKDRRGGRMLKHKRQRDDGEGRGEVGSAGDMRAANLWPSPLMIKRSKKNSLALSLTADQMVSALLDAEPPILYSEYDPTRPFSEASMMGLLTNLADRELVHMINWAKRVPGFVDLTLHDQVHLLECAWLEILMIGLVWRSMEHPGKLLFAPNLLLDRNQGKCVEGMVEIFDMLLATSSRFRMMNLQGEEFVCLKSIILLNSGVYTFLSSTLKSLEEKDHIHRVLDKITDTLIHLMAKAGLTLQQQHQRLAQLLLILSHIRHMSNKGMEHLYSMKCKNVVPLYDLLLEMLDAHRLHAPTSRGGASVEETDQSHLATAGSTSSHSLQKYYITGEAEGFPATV
How it was run: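 Reporter is a stably transfected luciferase under four estrogen responsive elements in VM7Luc4E2 cells expressing native full-length ER-alpha; inhibition of 0.1 nM (final) 17beta-estradiol-driven signal over 22 h is read by luminescence.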

[12] = qHTS assay to identify small molecule HDAC inhibitors (AID 1259364);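 further: wild-type HCT-116 cells with endogenous class I/II HDAC activity; top concentration of the series differs between compounds; nearly all actives have a fitted effect of over 45% in size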
How it was run: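 Quantitative high-throughput format: overnight-seeded HCT-116 cells got compounds for 2 hr at 37C; HDAC-Glo I/II reagent added, 30 min RT, luminescence measured.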

[13] = qHTS assay to identify small molecule HDAC inhibitors - cell viability counter screen (AID 1259365)
How it was run: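 HCT-116 (wild type), 1,500 cells/well, overnight 37C/5% CO2; compound in DMSO 2hr; CellTiter-Glo 30min RT; luminescence read.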

[14] = qHTS assay to identify small molecule agonists of the sonic hedgehog signaling (Shh) pathway - cell viability counter screen (AID 1259366); further: nearly all actives have a fitted effect of over 50% in size; further: potency means the concentration at half of the fitted maximal effect
How it was run: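 CellTiter-Fluor fluorescence read-out, 1 hr at 37C, added after 23hr compound exposure. Cells: 3T3 Gli1-Luc, an NIH/3T3 clone with stably integrated Gli1-Luc reporter, plated 4hr before compound.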

[15] = qHTS assay to identify small molecule antagonists of the sonic hedgehog signaling (Shh) pathway - cell viability counter screen (AID 1259367); further: nearly all actives have a fitted effect of over 55% in size; further: potency means the concentration at half of the fitted maximal effect
How it was run: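 CellTiter-Fluor signal in conditioned medium-stimulated 3T3 Gli1-Luc cells, 23 hr compound exposure, 37C.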

[16] = qHTS assay to identify small molecule agonists of the sonic hedgehog signaling (Shh) pathway (AID 1259368; calls by dose curve;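 further: NIH/3T3-derived 3T3Gli1-Luc cells carrying a stable Gli1-driven firefly luciferase reporter; series mostly up to about 92 µM; nearly all actives have a fitted effect of over 15% in size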)
How it was run: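 Quantitative high-throughput format using a Gli1-driven firefly luciferase reporter line derived from NIH/3T3 cells. After a 24 hr compound treatment at 37 C and 5% CO2, luminescence reported Gli1 response element activity.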

[17] = A CellTox Green Cytotoxicity Assay to monitor cytotoxicity in HEK293 cells - 16 hour (AID 1224888); further: nearly all actives have a fitted effect of over 35% in size
How it was run: as §1

[18] = qHTS assay to identify small molecule antagonists of the estrogen receptor alpha (ER-alpha) signaling pathway using the BG1 cell line in the presence of 0.1 nM 17-beta-estradiol - cell viability counter screen (AID 1259241); further: nearly all actives have a fitted effect of over 40% in size
How it was run: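 Live-cell protease activity (CellTiter-Fluor fluorescence, 30 min) was read in the same wells after VM7Luc4E2 cells had been exposed to compounds with 0.1 nM 17beta-estradiol for 22 hr at 37C.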

[19] = qHTS RealTime-Glo MT Cell Viability Assay in HEK293 cells - 8 hour (AID 1224887); further: nearly all actives have a fitted effect of over 50% in size; further: potency means the concentration at half of the fitted maximal effect; on activity change, negative = cytotoxicity: top concentration of the series differs between compounds
How it was run: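 600 HEK293 cells per well, dispensed already mixed with RealTime-Glo MT reagents. Compound dosing came 5 h later. The same wells were read for luminescence at 0, 8, 16, 24, 32 and 40 h of exposure at 37 C.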

[20] = qHTS assay to identify small molecule phospholipidosis (PLD) inducers (AID 1259344; active means well fitted curve in the direction sought with a large enough effect; an effect the other way counts as inactive or inconclusive)
How it was run: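 Accumulated phospholipid, stained red by LipidTOX during 24 h compound treatment of HepG2 cells at 37 C, is quantified from images as pit number and intensity, normalised per cell using Hoechst-stained nuclei.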
On the % scale 0 is the no-effect control and ±100 the full control effect.

Nc1ccc2cc(S(=O)(=O)O)cc(O)c2c1
inactive: Potency [1] | outcome [2] | Potency [3] | Potency [4] | outcome [5] | Potency [6] | Potency [7] | outcome [8] | outcome [9] | Potency [10] | Potency [11] | Potency [12] | outcome [13] | Potency [14] | Potency [15] | outcome [16]

CC(C)(C)c1cc(CCC(=O)NN)cc(C(C)(C)C)c1O
inactive: Potency [1] | outcome [2] | Potency [4] | outcome [5] | Potency [6] | outcome [17] | Potency [7] | outcome [8] | Potency [18] | Potency [12] | outcome [13] | Potency [14] | Potency [15] | outcome [16]

Cc1nc2n(c(=O)c1CCN1CCC(c3noc4cc(F)ccc34)CC1)CCC[C@H]2O
active: Potency [19] 3.69 µM
inactive: cytotoxicity increase [1] 6.5% [at 15.8 µM] | cytotoxicity [2] -4% [at 15.8 µM] | cytotoxicity increase [3] 2.66% [at 15.8 µM] | cytotoxicity increase [4] 2.15% [at 15.8 µM] | activity change, negative = cytotoxic [5] -0.162% [at 15.8 µM] | activity change [17] 1.32% [at 15.8 µM] | activity change, negative = cytotoxicity [7] 2.14% [at 15.8 µM] | activity change, negative = cytotoxicity [18] 1.89% [at 19 µM] | viability change, negative = cytotoxic [9] 9.15% [at 19 µM] | activity change, negative = inhibition [11] 1.12% [at 19 µM] | outcome [20] | activity change, negative = inhibition [12] -1.31% [at 19 µM] | activity change, negative = cytotoxicity [13] -0.155% [at 19 µM] | viability change, negative = cytotoxic [14] -0.31% [at 19 µM] | viability change, negative = cytotoxic [15] -0.26% [at 19 µM] | activity change [16] -0.0213% [at 18.9 µM]

CC(C)OC(=O)CCCCC(=O)OC(C)C
inactive: Potency [1] | Potency [3] | Potency [4] | outcome [5] | Potency [6] | Potency [19] | outcome [17] | Potency [7] | outcome [8] | Potency [18] | outcome [9] | Potency [11] | Potency [12] | Potency [14] | outcome [16]

CCCCC(CC)COCCO (configuration not stated)
inactive: Potency [1] | outcome [2] | Potency [3] | Potency [4] | outcome [5] | Potency [6] | outcome [17] | Potency [7] | outcome [9] | Potency [11] | Potency [12] | outcome [13] | Potency [14] | Potency [15] | outcome [16]

CC(C)(C)OC(=O)c1ccc(O)cc1
inactive: Potency [1] | outcome [2] | Potency [4] | outcome [5] | Potency [6] | outcome [17] | Potency [7] | outcome [8] | Potency [18] | outcome [9] | outcome [13] | Potency [14] | Potency [15] | outcome [16]

NS(=O)(=O)c1ccc(NC(=O)CCC(=O)O)cc1
inactive: Potency [1] | outcome [2] | Potency [3] | Potency [4] | outcome [5] | Potency [6] | outcome [8] | Potency [18] | outcome [20] | Potency [12] | outcome [13] | Potency [14] | Potency [15] | outcome [16]

Cc1ccc(S(=O)(=O)O)c(C)c1
inactive: Potency [1] | outcome [2] | Potency [4] | outcome [5] | Potency [6] | Potency [19] | outcome [17] | Potency [7] | outcome [8] | Potency [18] | outcome [9] | Potency [11] | Potency [12] | Potency [14] | Potency [15] | outcome [16]

OCCN(CCO)c1cccc(Cl)c1
inactive: Potency [1] | Potency [3] | Potency [4] | outcome [5] | Potency [6] | Potency [19] | outcome [17] | Potency [7] | outcome [8] | Potency [18] | outcome [9] | Potency [10] | Potency [12] | outcome [13] | Potency [14] | Potency [15] | outcome [16]

COCCOC(=O)C1=C(C)NC(C)=C(C(=O)OC(C)C)C1c1cccc([N+](=O)[O-])c1 (configuration not stated)
inactive: Potency [1] | outcome [2] | Potency [3] | Potency [4] | outcome [17] | outcome [8] | Potency [18] | outcome [9] | outcome [20] | Potency [12] | outcome [13] | Potency [14] | Potency [15] | outcome [16]

COc1cc2c(cc1OC)C(=O)CC2
inactive: Potency [1] | outcome [2] | Potency [3] | Potency [4] | outcome [5] | Potency [6] | outcome [17] | Potency [18] | outcome [9] | Potency [10] | Potency [12] | Potency [14] | Potency [15] | outcome [16]

CCCCCCCC/C=C\CCCCCCCC(=O)OCCCC
inactive: cytotoxicity increase [1] -35.2% [at 15.8 µM] | cytotoxicity [2] -2.01% [at 15.8 µM] | cytotoxicity increase [3] -13.6% [at 15.8 µM] | cytotoxicity increase [4] -25.9% [at 15.8 µM] | activity change, negative = cytotoxic [5] 1.32% [at 15.8 µM] | activity change [17] -29.4% [at 15.8 µM] | activity change, negative = cytotoxicity [7] -22.5% [at 15.8 µM] | cytotoxicity increase [8] -0.525% [at 15.8 µM] | viability change, negative = cytotoxic [9] -4.19% [at 19 µM] | activity change, negative = inhibition [11] -2.58% [at 19 µM] | activity change, negative = inhibition [12] 2.78% [at 19 µM] | activity change, negative = cytotoxicity [13] -0.686% [at 19 µM] | viability change, negative = cytotoxic [14] -5.96% [at 19 µM] | viability change, negative = cytotoxic [15] 1.8% [at 19 µM] | activity change [16] -0.497% [at 18.9 µM]

CC/C=C\CC1=C(C)CCC1=O
inactive: Potency [1] | outcome [2] | Potency [3] | Potency [4] | outcome [5] | Potency [6] | outcome [17] | outcome [8] | Potency [18] | outcome [9] | Potency [10] | Potency [12] | outcome [13] | Potency [14] | Potency [15] | outcome [16]

C[C@@H](Oc1ccc(CNC(=O)c2cccnc2Oc2ccc3c(c2)OCO3)c(F)c1)C(=O)O
inactive: Potency [1] | outcome [2] | Potency [3] | Potency [4] | outcome [5] | Potency [6] | outcome [17] | outcome [8] | Potency [18] | outcome [9] | Potency [11] | Potency [12] | outcome [13] | Potency [14] | Potency [15] | outcome [16]

COc1ccc2c(c1OC)C(=O)O[C@@H]2[C@H]1c2c(cc3c(c2OC)OCO3)CCN1C
inactive: Potency [1] | outcome [2] | Potency [4] | outcome [5] | Potency [19] | outcome [17] | Potency [7] | outcome [8] | outcome [20] | Potency [12] | outcome [13] | outcome [16]
active: Potency [14] 2.11 µM | Potency [15] 3.35 µM

CN(C)c1ccc(C=O)cc1
inactive: Potency [1] | outcome [2] | Potency [3] | Potency [4] | outcome [5] | Potency [6] | outcome [17] | outcome [8] | Potency [18] | outcome [9] | Potency [11] | outcome [13] | Potency [14] | Potency [15] | outcome [16]
